ChEMBL document CHEMBL3988442, “University of Dundee, Small-Polar-MMV Screening Library” (2021)
In all, about 69,000 compounds went through this assay and about 950 (1.4%) showed an effect of 50% or more. This excerpt belongs to a sample that is enriched for strong results.

tested on: Mycobacterium tuberculosis; assay: Cornell M. t heat shock assay; assay type: functional, organism-based; set-up: dose or concentration left out as unconfirmed; note: in the data most compounds retested in dose-response had high values

Row | Compound | Percent Effect [%]
1 | O=C(CC1CCCC1)N1CCC(c2cc3ncccc3c(O)n2)CC1 | 63.36
2 | Nc1nc(CN2CCCCC2Cn2cncn2)nc2ccccc12 (centres undefined) | -45.18
3 | C[C@]1(O)CN(Cc2ncc[nH]2)CC[C@@H]1Oc1cccc(F)c1 | -7.197
4 | Cc1noc(CS(=O)(=O)C(C)C(=O)N(C)c2ccccc2)n1 (centres undefined) | 6.585
5 | CO[C@@H]1CC[C@H]2[C@H]1OCCN2CC1CC1.O=C(O)C(F)(F)F | -34.92
6 | CC[C@@H]1N(Cc2ccco2)CCC[C@]12CCC(=O)N2C.O=C(O)C(F)(F)F | -19.47
7 | O=C(O)C(F)(F)F.O=C([C@H]1C[C@H]2OCC[C@H]2N(CC2CCOCC2)C1)N1CCCCO1 | -2.02
8 | CCCc1ccc(N2CCN(Cc3nc4ccccc4n3C)CC2)cc1 | 103
9 | O=S(=O)(Cc1nc(C2CC2)no1)c1ccccc1F | 12.43
10 | CC(=O)N1N=C(c2cccs2)OC1C(=O)NCCc1cccc(Cl)c1 (centres undefined) | 62.85
11 | Cc1ncsc1CN1C[C@H](C(=O)NCC2CC2)[C@@H]2CCO[C@@H]2C1.O=C(O)C(F)(F)F | -4.533
12 | O=C(O)C(F)(F)F.O=C(O)C(F)(F)F.O=C1Nc2ccccc2C12CCN(Cc1ccccn1)CC2 | -17.02
13 | Cc1cnn(CCNCc2csc(COc3ccccc3)n2)c1 | 103.7
14 | CC(=O)Nc1nc(C(=O)NCc2ccc(N3CCCCCC3)nc2)cs1 | 8.395
15 | CC(C)Cn1ccnc1CNC(=O)NC(C)(C)c1nccs1 | -19.09
16 | c1ccc(C2CCCN(c3cncc(-n4cccn4)n3)CC2)cc1 (centres undefined) | 6.437
17 | c1ccc2nc(N3CCOC(Cn4cncn4)C3)cnc2c1 (centres undefined) | -13.9
18 | Cc1ccc(NCc2ccc(C#N)cc2)c(CN(C)C)c1 | -24.71
19 | COCCN1Cc2nccn2CC(COCc2csc(C)n2)C1.O=C(O)C(F)(F)F.O=C(O)C(F)(F)F (centres undefined) | 2.482
20 | Cl.Cl.O=C(NCc1cncc2c1CCN(C1CCOCC1)C2)c1ccno1 | 18.25
21 | CN1C(=O)CCC12CCN(c1ccc(C#N)cn1)CC2.O=C(O)C(F)(F)F | 8.745
22 | CCN(C)C(=O)c1cnc(-c2noc3cc(N4CCCCC4)ccc23)s1 | 85.74
23 | COCCN(C)Cc1cc(Cl)ccc1OCC(O)CN1CCCCCC1 (centres undefined) | 4.611
24 | Cc1cnc(NS(=O)(=O)c2ccccc2)s1 | 4.612

Row | Compound | Percent Effect [%]
25 | NC(=O)C(NC(=O)c1ccc(NC2CC2)nc1)c1ccccc1 (centres undefined) | -7.076
26 | CC[C@H]1CN2CC[C@H]1C[C@@H]2CNCc1ccc(OC(F)(F)F)cc1 | 100.5
27 | COCCNC(=O)[C@H]1CN(Cc2sccc2C)C[C@H]2OCC[C@@H]12.O=C(O)C(F)(F)F | -45.09
28 | Cn1nccc1-c1nnn2c1COCC(CNCC1CC1)C2.O=C(O)C(F)(F)F.O=C(O)C(F)(F)F (centres undefined) | 30.33
29 | CCS(=O)(=O)N1CCN(CCOC)c2ncccc2C1 | 7.581
30 | OCCOc1cc(F)ccc1NCc1cccc(F)c1F | -41.85
31 | Cc1nn(C)c2c(=O)n(CC(=O)NCc3ccc(N(C)C)cc3)ccc12 | 2.829
32 | COc1ccc(CN2CC(O)CN(C(=O)OCC(C)C)CC2=O)cc1 (centres undefined) | 43.83
33 | COc1ccccc1C(N)CC(C)C (centres undefined) | -0.8675
34 | Cc1cc(C)n(CCCn2cncc2-c2ccc3c(c2)CC(C)N3C)n1.Cl (centres undefined) | 79.43
35 | NCC1CCCN(c2nc(-c3ccccc3)nc3c2CCNCC3)C1 (centres undefined) | 69.25
36 | COCCn1ccc2ccc(C(=O)N3CCN(C(C)=O)CC3)cc21 | 4.647
37 | Cc1cc(C)n(-c2ccc(NCCNS(=O)(=O)c3ccccc3)nn2)n1 | 7.275
38 | Cc1ccc(C(=O)N2C[C@@H]3CC[C@H](C2)N(Cc2ccccc2)C3)cn1 | -13.46
39 | Cl.c1cnc2[nH]c(C3CCCNC3)c(CN3CCCOCC3)c2c1 (centres undefined) | -14.8
40 | Cc1ccc(CN2C[C@@H](OCc3ccccn3)[C@H]3COC[C@H]32)o1.O=C(O)C(F)(F)F.O=C(O)C(F)(F)F | 4.099
41 | COc1ccccc1[C@@H]1CN(Cc2cc(C(C)(C)C)[nH]n2)C[C@H]1C(=O)O | 79.87
42 | CNc1cc(C)nc(N2Cc3cnn(Cc4ccc(F)cc4)c3C2)n1 | -20.76
43 | CC(c1cc(F)ccc1F)N(C)CCS(=O)(=O)CCC(N)=O (centres undefined) | 49.2
44 | CN(C)C(=O)COCC1CN(Cc2ccoc2)Cc2ncn(C)c21.O=C(O)C(F)(F)F.O=C(O)C(F)(F)F (centres undefined) | -26.5
45 | O=C(O)C(F)(F)F.c1cnc(N2CCO[C@H]3CN(CC4CCC4)C[C@H]32)cn1 | 6.326
46 | COc1c(C2CCCN2CC(=O)Nc2nc(C)cs2)c(C)nn1C (centres undefined) | 75.33
47 | CN(C)c1nc(N)nc(CN2CCCC2c2ccsc2)n1 (centres undefined) | 64.16
48 | Cc1cc(NCCNc2ccc(C#N)cn2)nc(C)n1 | -18.17

Row | Compound | Percent Effect [%]
49 | Cn1cc(CN2CCC[C@]3(C[C@@H](Oc4ccccn4)CO3)C2)cn1.O=C(O)C(F)(F)F.O=C(O)C(F)(F)F | 27.52
50 | CCOCCCn1c(NC(=O)c2scnc2C)nc2ccccc21 | 84.26
51 | CCc1ccc(-c2cc(C(F)(F)F)nc(N3CCC(N)CC3)n2)cc1 | 103
52 | O=C(O)C(F)(F)F.O=C(c1ccc(F)cc1)N1CC[C@H]2[C@H]1CCN2CC1CC1 | -18.24
53 | Fc1cccc(CN2CCC(c3noc(-c4ccccn4)n3)CC2)c1F | 12.47
54 | O=C(N[C@H]1CCCC[C@@H]1O)c1ccc(-c2nc3ccccc3[nH]2)cc1 | 47.47
55 | COc1cccc(CC(=O)N2CC[C@@H](OC)[C@@H]2Cc2cccnc2)c1.O=C(O)C(F)(F)F | 11.27
56 | CC(C)N1CCCCC1c1nc(N(C)C)ncc1I.Cl (centres undefined) | -21.57
57 | C=C/C=c1\c(=C/C)oc2c(NCc3ccccc3)nc(C)nc12 | 104.3
58 | Cc1cccc(CN2C[C@@H](C)[C@@]3(CCN(CC(=O)N(C)C)C3=O)C2)c1.O=C(O)C(F)(F)F | -6.766
59 | Cn1nccc1NC(=O)CN1CCc2sccc2C1 | -34.76
60 | Cc1c(NCc2ccccc2C#N)cccc1-n1cnnn1 | 16.44
61 | CCOCCOC(C)C(=O)Nc1nccn1Cc1ccccc1 (centres undefined) | 28.47
62 | O=C(O)C(F)(F)F.O=C(O)C(F)(F)F.O=C1CO[C@@H]2CN(Cc3ccsc3)C[C@H]2N1Cc1ccncc1 | 1.203
63 | Cc1cc(N(C)Cc2c(C)noc2C)n2nc(C)c(C)c2n1 | -31.35
64 | CC(Cn1cccn1)NCc1nc(-c2ccccc2Cl)no1 (centres undefined) | 1.662
65 | CCCn1[nH]cc/c1=N\C(=O)CN1CCc2c(nc(C3CC3)n2C)C1 | 7.757
66 | Oc1ccc([C@H]2Oc3cc(O)cc(O)c3C[C@@H]2O)cc1 | -4.634
67 | COCC(=O)NC(C)Cc1ccc(Br)cc1 (centres undefined) | 38.61
68 | CCCc1noc(CCC(=O)NC(C)c2nnc3n2CCCCC3)n1 (centres undefined) | -4.52
69 | O=C(O)C(F)(F)F.O[C@@H]1CCN(CC2CC2)[C@H]1Cc1ccccc1 | -16.02
70 | Cc1ccc(C(C)NC(=O)CSCC(N)=O)cc1 (centres undefined) | 15.53
71 | O=C(O)C(F)(F)F.O=C1COC2(CCN(c3ncccn3)CC2)CN1 | -4.23
72 | COCCN1CCOCC12CCN(C(=O)c1ccoc1)CC2.O=C(O)C(F)(F)F | -24.79

Row | Compound | Percent Effect [%]
73 | Cc1c(C2CCCN(C(=O)c3ccncc3)C2)n2c(nc1=O)CCC2.Cl (centres undefined) | -13.79
74 | CCN1c2ccc(-c3cncn3CC(=O)NC(C)(C)C)cc2CC1C.Cl (centres undefined) | 85.85
75 | COc1cccc(OC)c1CN1CC(O)CN(S(C)(=O)=O)CC1=O (centres undefined) | 55.83
76 | CC(C)(C)OC(=O)NCC1CCCCN1Cc1ccncc1 (centres undefined) | 24.03
77 | C=C/C=c1\c(=C/C)oc2c(NCc3ccccc3)ncnc12 | -0.4342
78 | COc1c(C2CCCN2CC(=O)Nc2cc(C)no2)c(C)nn1C (centres undefined) | 8.972
79 | CCCn1ncc(-c2ccnc(NC3CCCc4ccccc43)n2)c1C (centres undefined) | 27.79
80 | COc1ccc(NC(=O)Cn2nc(C)c(C)cc2=O)cc1 | 2.037
81 | Cc1cc(NC(=O)C(C)Nc2cccc(COCc3ccco3)c2)on1 (centres undefined) | 4.042
82 | O=C(CCC1CCCO1)NCCCO (centres undefined) | -7.133
83 | CN(C)S(=O)(=O)N1CC[C@]2(C[C@@H](Oc3ncccc3F)CO2)C1.O=C(O)C(F)(F)F | 7.547
84 | Cc1oncc1C(=O)NCc1cc(=O)n2c(n1)CN(C(C)C)CCC2.O=C(O)C(F)(F)F | -32.5
85 | CCc1ccc2c(C3CN(S(C)(=O)=O)C3)ncn2c1 | -5.732
86 | Cc1ccc(-c2cc(C3CCNCC3)nc(C)n2)cc1.Cl | -12.8
87 | Cc1cc(CCC(=O)Nc2nncs2)nc(C2CCCN2)n1.Cl (centres undefined) | -11.36
88 | Cn1cc(N2CCC3(CCCN(Cc4ccc(F)cc4)C3)C2=O)cn1.O=C(O)C(F)(F)F (centres undefined) | -14.44
89 | CN(Cc1cccc(F)c1)C(=O)CS(=O)(=O)Cc1c(Cl)cccc1Cl | 25.49
90 | Cc1cnn(CC2CCCN2Cc2nc(C)c3ccccc3n2)c1 (centres undefined) | 101.6
91 | Cc1cccc(-c2ccc(C(=O)N3CCSCC3)c(=O)[nH]2)c1 | 96.07
92 | O=c1[nH]c(CCN2CCCC2Cn2cccn2)nc2ccccc12 (centres undefined) | 50.72
93 | CC(C)CCN1CCc2cc(C(=O)N(C)C)c(NCC3CC3)nc2CC1.O=C(O)C(F)(F)F.O=C(O)C(F)(F)F | -33.33
94 | CCSCCNc1cc(C)nc2c(C)c(C)nn12 | 105.5
